# Results: ChEMBL document CHEMBL4513216, “Probing the Open Global Health Chemical Diversity Library for Multistage-Active Starting Points for Next-Generation Antimalarials” (ACS Infect Dis, 2020)
# The campaign covered roughly 65,000 compounds. About 2,100 (3.2%) showed an effect of 50% or more. The median lay at about -52%. Shown is part of a subset that was picked to be rich in strong results.
# Tested on: Plasmodium falciparum
# Assay: Screen against P. falciparum Asexual Blood Stage (ABS), at 5uM
# Assay type: functional, Dd2
# Conditions: tested at 5 uM
row,Compound,INHIBITION
1,CCC(C)(C)n1nnnc1C(c1cccs1)N1CCc2ccccc2C1 (centres undefined),73.9%
2,c1cncc(OC[C@]23COC[C@H]2CN(Cc2nccs2)C3)c1,-94.4%
3,Fc1ccc2c(c1)C1(CCNCC1)CC2OCC1CC1 (centres undefined),70.1%
4,CN(CCc1ccc(F)cc1)Cc1nc2c(cnn2C)c(=O)[nH]1,-97.7%
5,Cc1cccc(CO[C@@H]2CC[C@H]3[C@H]2OCCN3Cc2nccs2)n1,-43.3%
6,COc1cc(CNC(C)Cn2cccn2)cc(OC)c1 (centres undefined),-72.2%
7,Cc1cc(CN2C[C@@H]3CN(C(=O)c4ccco4)CCO[C@@H]3C2)no1,-45%
8,CC(C)(C)C(=O)N1C[C@H](c2ccsc2)[C@H]2CN(C3CCCCC3)CC[C@H]21,77.3%
9,O=C1N(Cc2cccc(F)c2)CCC12CCCNC2 (centres undefined),-20.3%
10,O=C(NCC1CC1)[C@H]1C[C@@H]2[C@@H](C1)OCCN2Cc1cccnc1,-29.4%
11,CC(C)(C)n1cc(C2=CCN(CCc3ccccn3)CC2)cn1,45.2%
12,CCc1nc(CNC(C)Cn2cccn2)cs1 (centres undefined),-78.5%
13,CCNC(=O)CN1CCSC2(CCCCC2)C1,-49.4%
14,CN1CCC2(CC1)CNC(=O)c1ccccc1O2,-102%
15,Cc1c(C(C)NC2CCN(C(C)C)CC2)cnn1-c1ccc(F)cc1F (centres undefined),79.9%
16,CN1C(=O)C2(CCN(Cc3cccnc3)CC2)c2cccc(F)c21,-61.4%
17,CC(C)N(C)Cc1cnc2n1CCN(C(=O)NC1CCCC1)C2,83.4%
18,CN(C)[C@@H]1CCN(c2ncc(F)cn2)[C@H]1Cc1ccccc1,89%
19,COc1cc(C2SCC(=O)Nc3ccsc32)cc(OC)c1O (centres undefined),-46.5%
20,COCCN1CCC(c2cncc(-c3cccc(Cl)c3)n2)CC1,71.1%
21,Cc1noc(C)c1CN1CCO[C@H]2CN(Cc3cnn(C)c3)C[C@H]21,13.9%
22,CCN(CC)C(=O)c1ccc(NC(=O)CNc2ccc(Br)cc2F)cc1,-171%
23,c1ccc(CO[C@@H]2CN(Cc3cccnc3)[C@@H]3COC[C@@H]32)nc1,-165%
24,CCN1CC2(CC1=O)CN(Cc1ccccn1)CCN(C(C)=O)C2 (centres undefined),-40.2%
25,CC(Cn1cncn1)NCCN1CCc2ccccc21 (centres undefined),-71.4%
26,c1cncc(CN2CCO[C@@H]3CN(Cc4ccoc4)CC[C@@H]3C2)c1,30.1%

row,Compound,INHIBITION
1,CN(C)CCN(Cc1ccco1)C(=O)Cc1cn2ccsc2n1,-5.56%
2,Cc1ccccc1CC1(CO)CCCN(c2ncncc2C(C)C)C1 (centres undefined),85%
3,COCCN1CCC2(CC1)CC(NCc1ccc(C)s1)c1ccccc12 (centres undefined),77.2%
4,COc1ccc(CN2C[C@H]3CCC[C@@H](CN(C)C)[C@H]3C2)cn1,50%
5,CCC(O)CN1CCN(C(=O)Cc2ccccc2Cl)CC1 (centres undefined),-113%
6,NC1(c2nc(C(F)(F)F)cc(=O)[nH]2)CCCCC1,4.74%
7,Cn1ccnc1CNC1CCCOc2c1ccc1ccccc21 (centres undefined),77.2%
8,COc1ccnc(CN2CCCC(CCc3ccccc3)C2)c1OC (centres undefined),90.1%
9,Cc1ccc(CN2C[C@@H]3CN(c4ncc(F)cn4)C[C@@H]3C2)cc1,-37%
10,O=C(Cc1c(F)cccc1F)N1CCN(CC(=O)N2CCCC2)CC1,-130%
11,CCn1cncc1Cn1ncc2ccccc2c1=O,-114%
12,COc1ccc2c(c1)c(C(=O)Nc1cc(C)n(C)n1)cn2C(C)C,9.46%
13,Cc1c(C)n(CC(O)CN2CCN(CCO)CC2)c2c(Cl)cccc12 (centres undefined),88.6%
14,CN(Cc1ccsc1)c1nc(-c2ccccn2)nc2c1CCNCC2,79.7%
15,c1cc(COC[C@@]23CCC[C@@H]2CN(C2CCOCC2)C3)ccn1,-24.5%
16,Cc1c(C(C)N)cnn1-c1cccc2ccccc12 (centres undefined),74.5%
17,CNS(=O)(=O)CC(=O)NC(C)Cc1ccccc1Br (centres undefined),-184%
18,CN(C)C(=O)N1CCC2(C1)CN(c1cccnc1)C(=O)CN2C (centres undefined),-35.4%
19,Clc1ccccc1C1(c2ccnc(CC3CC3)n2)CCNCC1,87.8%
20,Cc1cccnc1N1CC2(CCN(Cc3cnn(C)c3)C2)C1,23.4%
21,CO[C@H]1CN(C(C)C)C[C@@H]1NC(=O)Nc1ccc(C(F)(F)F)cc1,71.5%
22,CNCc1cn(C[C@H]2C[C@@H]3CCN2C[C@@H]3C(=O)NC2CCCCC2)nn1,-152%
23,CCCn1nc(C)c(-c2cncn2CC2(N(C)C)CCC(C)CC2)c1C (centres undefined),70.3%
24,CC(c1ccc(F)cc1)N1CCN(Cc2ccc(C#N)cc2)CC1 (centres undefined),-14.8%
25,CCc1ccccc1OCCNCCc1c[nH]cn1,71.2%
26,Cc1ncc2c(c1CNC(=O)C1(C)CCCO1)CCNC2 (centres undefined),-148%

row,Compound,INHIBITION
1,CN1CCC(N2CCOC3(CCCC3)C2)C1=O (centres undefined),-26.7%
2,O=C(NCc1ccccn1)[C@@]12CCO[C@@H]1CCN(C1CCCC1)C2,-21.2%
3,OCCN1CCC(CNCc2ccccc2OC(F)(F)F)CC1,95.8%
4,c1cnc(NC[C@H]2OC[C@@H]3CCN(Cc4ccncc4)C[C@@H]32)nc1,-102%
5,Cc1ccc(C)c(N2CCN(CC3(O)CCNC3)CC2)c1 (centres undefined),85.9%
6,Cc1noc(C)c1CN1CCCC2(CCN(C(=O)CC3CC3)C2)C1 (centres undefined),-16.5%
7,Cc1c(C(=O)N2CCC(N3CCCCC3)CC2)n(C)c2ccc(Cl)cc12,88%
8,NC(=O)CN1CCCN(C(=O)Cc2ccc3ccccc3c2)CC1,-22.8%
9,c1cnc(N2CCOCC3(CCCN(Cc4cc[nH]n4)C3)C2)nc1 (centres undefined),-63.1%
10,O=C(NC1CC1)[C@H]1C[C@H]2OCC[C@H]2N(Cc2cccnc2)C1,-76.1%
11,Cc1ccccc1C1(CN)CCOCC1,36.4%
12,CCCN1CCN(C(=O)c2cncnc2C)[C@H]2CS(=O)(=O)C[C@H]21,-87.7%
13,Cc1ccc(CN2CC[C@]3(C[C@H](OCc4ccccn4)CO3)C2)o1,22.1%
14,CN1CCc2c(CNC(=O)c3nccn3C)cncc2C1,-77.8%
15,CC(C)CNC(=O)N1C[C@H]2CCN[C@H]2C1,14%
16,CN(C)CCN(C)C[C@H]1CN2CC[C@H]1C[C@@H]2CNC(=O)Nc1ccsc1,-49.3%
17,CCOc1c(Cl)cc(Cl)cc1CNCCCn1ccnc1,75.9%
18,CCc1ocnc1C(=O)N1CCC2(CC1)OCC(C)O2 (centres undefined),-79.3%
19,O=C(C1CNCCO1)N1CCCC(c2ccccc2)(c2ccccc2)C1 (centres undefined),79.5%
20,CCS(=O)(=O)N1CCc2c(COCCN(C)C)cncc2C1,-62.2%
21,OC(COCc1ccc(Cl)cc1)CN1CCC(c2ccn[nH]2)CC1 (centres undefined),70.9%
22,CC(C)CN1CCNC(=O)C12CCN(C(=O)c1ccccn1)CC2,-97.5%
23,CC(C)c1ccc(CN2CCC3(CCCN(c4nncs4)C3)C2)cc1 (centres undefined),73.6%
24,CCn1ccnc1CN1CCCN(C(=O)Cc2ccc(C)cc2)CC1,-118%
25,O=C(c1ccccc1-n1cnnn1)N1CCC2(CC1)OCCO2,-76.9%
26,COc1cc(OC)c(C2Nc3cc(Cl)ccc3C3=NCCN32)cc1OC (centres undefined),81.7%

row,Compound,INHIBITION
1,Fc1cccc(N2CCCC3(C2)CN(c2ncccn2)CCO3)c1 (centres undefined),70.6%
2,O[C@@H]1CCN(CC2CC2)[C@H]1Cc1ccccc1,63.2%
3,Cc1nc(C2(NCC(=O)NC(=O)Nc3ccccc3)CCCCC2)no1,-126%
4,CN(C)C(=O)CN1CC[C@@H]2O[C@@H](COCc3cccnc3)CC[C@@H]21,-71.1%
5,Cc1cccc(OCC2CCCN(C(=O)CN(C)C3CCNCC3)C2)c1 (centres undefined),73.8%
6,CC(C)N1CCC(Cn2cc(C(N)=O)cn2)CC1,-7.48%
7,O=C(C1CCCC1)N1C[C@@H]2CCNC[C@@H]21,-78.2%
8,O=C(c1ccco1)N1CCO[C@@H]2CNCC[C@@H]2C1,-138%
9,CN(C)Cc1cncc2c1CCN(CC(=O)N(C)C)C2,-114%
10,Cc1nc(C)c(CC(=O)N2C[C@H]3CC[C@@H](C2)N(CC2CC2)C3)s1,-79.3%
11,CNc1nc(C)cc(NC2CCCN(C3Cc4ccccc4C3)C2)n1 (centres undefined),89.5%
12,CCC12CN3CC(C)(CN(C1)C3c1[nH]c(=O)[nH]c(=O)c1C)C2=O (centres undefined),-51.4%
13,Cc1cc(C)c(CNc2ncnc3ccccc23)c(=O)[nH]1,14.5%
14,COCCN1CCN(Cc2cccnc2)[C@H]2CS(=O)(=O)C[C@H]21,-9.43%
15,CC1CCN(C[C@H]2CN3CC[C@H]2C[C@@H]3CNC(=O)c2ccco2)CC1,-36.5%
16,COc1ccc(CN2C[C@H]3CN(c4cncnc4)C(=O)[C@H]3C2)cc1,-49.1%
17,Cn1cccc1C(=O)N1C[C@H]2CN(Cc3cccnc3)C[C@H]2C1,31.3%
18,COc1ccccc1C1SCC(=O)Nc2c1c(=O)[nH]n2C1CCOCC1 (centres undefined),-116%
19,c1ccc(C[C@H]2CN(C3CCOCC3)CC[C@H]2OCC2CC2)cc1,74.9%
20,Cc1cnccc1N1CCN(C[C@]2(O)CCCN3CCCC[C@@H]32)CC1,75%
21,Cc1c(C2N3CC4(C)CN2CC(C)(C3)C4=O)[nH]c(=O)[nH]c1=O (centres undefined),-53.4%
22,O=C(N[C@H]1CN[C@H]2CCCO[C@H]21)c1cscn1,-37.2%
23,CN(CCc1ccccc1)Cc1nc2c(cnn2C)c(=O)[nH]1,-38.8%
24,CCN1CCCN(S(=O)(=O)c2cc3ccccc3o2)CC1,84.3%
25,CNC1CCN(C2CCN(c3ccc(-c4ccco4)cc3)CC2)CC1,86.4%
26,Cc1ccc(N2CCO[C@H]3CN(Cc4ccncc4)C[C@H]32)nn1,-111%
